# BRCT PPI green = inhibitors of human BRCA1 BRCT-phosphoprotein interaction (green fluorophore); AID 875; BRCA1 BRCT-phosphopeptide binding, green fluorescence polarization; Potency, µM (top dose mostly 76.9 µM), without a hit: top-dose activity change, negative = inhibition, most hits filed as inhibitors; actives 0.05% (n = 75,000);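 further: potency means the concentration at half of the fitted maximal effect; plate controls were peptide without protein for full effect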
#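 Fluorescence polarization: His-tagged BRCT (~35 kDa BRCA1 C-terminus, 250 nM) bound to 100 nM fluorescein-labeled phosphorylated 10-aa BACH1 peptide, pH 7.3 phosphate buffer with DTT and Tween 20. Compounds incubated 12 min at room temperature; inhibition read as lowered polarization.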
# TsaE inh = displaces an ADP probe from E. coli YjeE (TsaE); Potency, µM; purified YjeE enzyme, qHTS inhibition assay; actives 0.05% (n = 71,000); AID 605; P0AF67
#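 Purified YjeE (10 uM) with BODIPY Texas Red-labeled ADP probe (2 uM); compounds pin-transferred, 15 min at room temperature. Binding inhibition read as decreased fluorescence polarization; ADP titration as control.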
# DNA Pol III inh = DNA polymerase III holoenzyme inhibition. reconstituted DNA polymerase III holoenzyme replication, biochemical. Potency, µM (series often up to 57.1 µM), without a hit: at the top dose activity change, negative = inhibition. actives 0.25% (n = 71,000); further: potency means the concentration at half of the fitted maximal effect; on the % scale 0 is the no-effect control and ±100 the full control effect
#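 Reconstituted *E. coli* holoenzyme (0.35 nM Pol III, 1 nM beta, 154 nM SSB, 2 nM primase) was preincubated with compound for 15 min at RT. Synthesis on 1.4 nM ssM13Gori ran 35 min, then was stopped with PicoGreen/EDTA and read as dsDNA fluorescence.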
# BRCT inh red = BRCT-phosphoprotein interaction inhibition (red fluorophore); BRCT-phosphopeptide binding, red fluorescence polarization; P38398; actives 0.03% (n = 75,000); Potency, µM (doses to about 76.9 µM), inactives show top-dose activity change, negative = inhibition, actives largely listed as inhibitors; AID 892; further: on the % scale 0 is the no-effect control and ±100 the full control effect
#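 Fluorescence polarization: 100 nM His-tagged BRCA1 BRCT with 100 nM TAMRA-labelled phospho-BACH1 decapeptide, phosphate buffer pH 7.3 with 150 mM NaCl, DTT, 0.01% Tween 20; 12 min RT. Binding inhibition seen as FP decrease.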
# ERK AVP block = vasopressin-driven ERK pathway inhibition | HEK293-V1b, vasopressin-stimulated pERK AlphaScreen | Potency, µM (doses to about 57.5 µM), for inactives: at the highest dose activity, negative = inhibition, most hits filed as inhibitors | actives 0.99% (n = 72,000); further: potency means the concentration at half of the fitted maximal effect; on the % scale 0 is the no-effect control and ±100 the full control effect; nearly all actives have a fitted effect of over 55% in size
#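 V1b-HEK293 cells; cpd 30 min 37C; 25 nM vasopressin 5 min; lyse 10 min; AlphaScreen beads 5 hr RT. Normalized to DMSO basal and 25 nM vasopressin; AC50 by Hill fit.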
# * marks the source's active call; other numbers are inactive results; i = inactive; ? = inconclusive; . = no result given; ! = not confirmed by another sample; [ ] = dose if it differs, or a comment. Sampled rows, rich in hits. Any-hit rate of the full collection: about 1.2%. The call rests on the fitted dose curve; in most records, active means well fitted curve in the direction sought with a large enough effect; inconclusive means small, poorly fitted or top-dose-only effect, or another doubt; inactive means no such curve, though single readings can be large; an effect the other way counts as inactive or inconclusive.
SMILES,BRCT PPI green,TsaE inh,DNA Pol III inh,BRCT inh red,ERK AVP block
O=C(Nc1ccc(CN2CCOCC2)cc1)c1cc2ccccc2o1,-3%,i,-1%,-3%,25µM*
CC1CCC2[C@](C)(CO)C(O)CC[C@]2(C)C12CCC(CO)(CCO)O2 (stereo partly specified),-1%,.,.,-1%,14%
CCOC(=O)c1ccc(NC(=O)c2ccc(CN3CCOCC3)cc2)cc1,-1%,i,-6%,0%,32µM*
O=C(Nc1ccc2c(c1)OCO2)c1ccc(CN2CCOCC2)cc1,-2%,i,0%,-2%,?
CC(/C=C/C=C(C)/C=C/C(=O)O)=C\C=C\C=C(C)\C=C\C=C(C)\C=C\C(=O)O,-5%,i,2.5µM*,-3%,-1%
COc1ccc(-n2nc3cc(C)c(N)c(Br)c3n2)cc1,1%,i,-10%,-1%,32µM*
COC(=O)C/C=C\[C@@H](C)[C@@H](/C=N\O[C@@H]1O[C@H](COC(C)=O)[C@H](OC(C)=O)[C@H](OC(C)=O)[C@H]1OC(C)=O)OC,1%[15.4 µM],.,.,0%[15.4 µM],17%[11.5 µM]
C[C@@H](c1ccccc1)N1C(=O)[C@H]2[C@H]3[C@H](O)[C@H](O)C/C(=N/OC[C@@H](O)COCc4ccco4)[C@H]3CC[C@@H]2C1=O,-2%[15.4 µM],.,.,1%[15.4 µM],-9%[11.5 µM]
CCOC(=O)OCC1OC(C#Cc2ccc(F)cc2F)C=CC1OC(=O)OCC (stereo unspecified),-2%[15.4 µM],.,.,2%[15.4 µM],10%[11.5 µM]
COC(=O)c1c(C)n(-c2ccc(OC)cc2)c2ccc(O)cc12,-2%,i,-3%,-2%,25µM*
Cc1ccc(-c2nc3cnccn3c2Nc2ccc3c(c2)OCCO3)o1,-4%,i,2%,-2%,?
COc1ccccc1N1C(=O)c2ccccc2NC1c1ccncc1 (stereo unspecified),0%,i,-4%,-1%,-25%
Cc1nnc(NC(=O)c2ccco2)s1,-2%,i,2%,0%,.
S=C([S-])NCCNC(=S)[S-].[Zn+2],0%,i,0.4µM*,-26%,29%
O=[N+]([O-])c1ccc(NN=C2c3ccccc3Cc3ccccc32)c([N+](=O)[O-])c1,-1%[15.4 µM],i,-7%[11.4 µM],-2%[15.4 µM],-15%[11.5 µM]
COc1ccccc1CCn1c(=O)c(-c2cc(F)cc(F)c2)nc2cncnc21,7%,i,-3%,-3%,-2%
COc1ccc2c(c1)Cc1cc(N=[N+]([O-])c3ccc4c(c3)Cc3cc(OC)ccc3-4)ccc1-2,7%[15.4 µM],i,-2%[11.4 µM],0%[15.4 µM],2%[11.5 µM]
FC(F)(F)c1ccccc1-c1cncnc1Nc1ccccc1,-4%,i,-4%,-1%,5%
CN1CCN(c2ncc3nc(-c4ccc(F)cc4)c(=O)n(Cc4cccs4)c3n2)CC1,-2%,i,-5%,-1%,20µM*
CC(C)c1cc(Nc2cccc(O)c2)cc(C(C)C)c1O,0%,i,-3%,-5%,32µM*
Cc1ccc(NC(=O)c2cc(-c3ccco3)on2)cc1C,1%,i,-2%,2%,5%
CCOC(=O)C1=C(CS(=O)(=O)c2ccc(F)c(C)c2)NC(=O)NC1c1ccc(O)c(O)c1 (stereo unspecified),-3%,i,-7%,-1%,25µM*
O=C(N1CCOCC1)N1CCN(c2nc(-c3ccccc3)cs2)CC1,-1%,i,0%,1%,1%
Cn1c(NCc2cccc(Br)c2)nc2ccccc21,-1%,i,-7%,0%,32µM*
COc1ccc(-c2cc(=O)c3ccccc3o2)cc1,0%,.,.,-1%,-6%
SMILES,BRCT PPI green,TsaE inh,DNA Pol III inh,BRCT inh red,ERK AVP block
C[C@@]1(C(=O)O)NCCc2cc(O)c(O)cc21,-1%,i,7.9µM*,-1%,?
O=[N+]([O-])c1ccc2c(c1)S(=O)c1ccccc1-2 (stereo unspecified),0%[15.4 µM],i,-10%[11.4 µM],-3%[15.4 µM],0%[11.5 µM]
COc1ccc(CNc2ccnc(-c3cccc(C#N)c3)n2)c(OC)c1,-3%,i,0%,-1%,-20%
O=c1oc2c(CN3CCCCCC3)c(O)ccc2cc1-c1nc2ccccc2[nH]1,32µM*,i,94%,2%,5%
O=C(O)[C@H]1CCCC[C@@H]1c1c2ccc(=O)c(O)c-2oc2c(O)c(O)ccc12,-10%[15.4 µM],i,0.32µM*,-24%[15.4 µM],-12%[11.5 µM]
CCOC(=O)C1=C(CS(=O)(=O)c2ccccc2)NC(=O)NC1c1ccccc1OCC (stereo unspecified),1%,i,-1%,-1%,-3%
COC(=O)[C@@H]1CC[C@H](C)[C@@H](c2ccc(C)cc2)N1C(=O)c1ccc(/C=N\OC[C@@H](C)[C@H](OCc2ccccc2)C(C)C)cc1,0%[15.4 µM],.,.,-2%[15.4 µM],9%[11.5 µM]
Cc1nc(NCCO)c2nc(-c3ccccc3)n(CCN(C)C)c2n1,-2%,i,-9%,-4%,-28%
COc1ccc(CCNC(=O)CN2CCN(c3cccc(Cl)c3)CC2)cc1OC,-1%,i,-8%,1%,20µM*
O=C(Nc1ccc(SC(F)F)cc1)c1ccc2nccnc2c1,-2%,i,-11%,1%,25µM*
COc1ccc(-c2cc(N)n(S(=O)(=O)c3c(F)c(F)c(F)c(F)c3F)n2)cc1OC,-2%,i,-6%,2%,5µM*
Cc1c2oc3c(C)ccc(C(=O)N[C@@H]4C(=O)N[C@H](C(C)C)C(=O)N5CCC[C@H]5C(=O)N(C)CC(=O)N(C)[C@@H](C(C)C)C(=O)O[C@@H]4C)c3nc-2c(C(=O)N[C@@H]2C(=O)N[C@H](C(C)C)C(=O)N3CCC[C@H]3C(=O)N(C)CC(=O)N(C)[C@@H](C(C)C)C(=O)O[C@@H]2C)c(N)c1=O,0%,i,0.02µM*,-5%,-10%
O=C(c1ccco1)N1CCN(c2ncnc3c2[nH]c2ccc(Br)cc23)CC1,0%,i,-3%,1%,?
O=C(C[C@@H]1C=Cc2ccccc2N1C(=O)c1ccccc1)c1ccccc1,-2%[15.4 µM],i,-11%[11.4 µM],-1%[15.4 µM],13%[11.5 µM]
O=C(Nc1cc(C(=O)Nc2ccc(S(=O)(=O)O)cc2S(=O)(=O)O)cc(C(=O)Nc2ccc(S(=O)(=O)O)cc2S(=O)(=O)O)c1)Nc1cc(C(=O)Nc2ccc(S(=O)(=O)O)cc2S(=O)(=O)O)cc(C(=O)Nc2ccc(S(=O)(=O)O)cc2S(=O)(=O)O)c1,-3%,i,4µM*,48%,-9%
O=C(Nc1ccc(N2CCOCC2)cc1)c1cc2ccccc2o1,-2%,.,.,1%,.
O=C(O)/C=C\c1c2ccc(=O)c(O)c-2oc2c(O)c(O)ccc12,6.3µM*,?,0.1µM*,?,?
N[C@@H](CSc1nc2ccccn2c1[N+](=O)[O-])C(=O)O,-1%[15.4 µM],i,-2%[11.4 µM],-4%[15.4 µM],32%[11.5 µM]
CN(C)C(=O)c1ccc(-c2ccc3ncnc(NCc4cccs4)c3c2)cc1,3%,?,-18%,1%,32µM*
O=S(=O)(O)c1cc(O)c2c(O)c(N=Nc3cccc4ccccc34)c(S(=O)(=O)O)cc2c1,-1%[15.4 µM],i,-6%[11.4 µM],-2%[15.4 µM],?
COc1ccccc1CNc1ccnc(-c2cccc(C#N)c2)n1,-1%,i,3%,1%,32µM*
